Sampled rows, rich in hits. Any-hit rate of the full collection: about 0.87%.
WRN helicase inh – inhibitors of human WRN helicase. WRN helicase unwinding, fluorescent forked duplex, kinetic. Q14191. 360,000 compounds, 0.46% hits. Potency, µM (doses to about 114 µM), for inactives: top-dose activity change, negative = inhibition, actives largely listed as inhibitors; further: nearly all actives have a fitted effect of over 55% in size
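Enzyme (20 nM final) and test compound sit together 15 min at room temperature before substrate addition. Substrate is a single-forked duplex oligonucleotide (100 nM) labelled with fluorophore and quencher, with 2 mM ATP; helicase unwinding raises red fluorescence, read kinetically.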
RECQ1 helicase – RECQ1 (human) helicase inhibition | 240,000 compounds, 0.54% hits | RECQ1 DNA unwinding, red fluorescence kinetic read | AID 2549 | Potency, µM (highest dose often 57.3 µM), inactives show at the highest dose activity, negative = inhibition, most hits filed as inhibitors;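 further: plate controls were vehicle for no effect and no enzyme for full effect; nearly all actives have a fitted effect of over 30% in size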
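50 nM RECQ1T1 preincubated 15 min with compound in Tris pH 8.0 buffer with MgCl2, DTT, Tween-20 and 2.5 ug/ml poly(dI-dC); started with 200 nM TAMRA/BHQ-2 forked duplex and 2 mM ATP. Unwinding read as fluorescence (525/598 nm), two reads 2 h apart.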
BLM helicase inh – Bloom syndrome helicase (human) inhibition; P54132; recombinant BLM DNA unwinding, fluorescence dequenching; Potency, µM (series often up to 56.1 µM), for the others: top-dose activity change, negative = inhibition, hits mostly inhibitors; 350,000 compounds, 0.2% hits; AID 2528;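 further: plate controls were vehicle for no effect and no enzyme for full effect; nearly all actives have a fitted effect of over 35% in size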
FEN1 inh – blocks human flap endonuclease 1. Recombinant FEN1 flap cleavage, fluorescence, 15 min. P39748. 390,000 compounds, 0.35% hits. Potency, µM (titrated, usually from 114 µM), for inactives: at the top dose activity change, negative = inhibition, actives largely listed as inhibitors; further: nearly all actives have a fitted effect of over 65% in size
Target sequence (P39748 whole entry, looked up): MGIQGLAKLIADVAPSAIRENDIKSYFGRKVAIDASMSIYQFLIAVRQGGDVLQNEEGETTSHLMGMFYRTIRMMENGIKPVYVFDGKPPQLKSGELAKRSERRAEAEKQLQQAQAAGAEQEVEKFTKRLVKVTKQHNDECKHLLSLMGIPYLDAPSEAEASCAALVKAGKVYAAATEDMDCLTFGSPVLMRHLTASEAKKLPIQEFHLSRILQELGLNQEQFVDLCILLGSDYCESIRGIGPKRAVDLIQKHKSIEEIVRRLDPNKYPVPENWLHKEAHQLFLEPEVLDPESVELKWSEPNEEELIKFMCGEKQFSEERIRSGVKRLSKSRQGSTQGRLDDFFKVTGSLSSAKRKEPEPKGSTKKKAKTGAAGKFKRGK
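Read-out was taken twice, immediately and after 15 min, following addition of 50 nM substrate to 10 nM FEN1 that had sat with test compound for 15 min at room temperature. Curves came from a four-parameter Hill model.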
APEX1 inh – blocks human APE1 abasic DNA cleavage; P27695; recombinant APE1, TAMRA/BHQ-2 abasic DNA cleavage fluorescence; Potency, µM (top dose mostly 65.8 µM), inactives show at the top dose activity change, negative = inhibition, actives largely listed as inhibitors; 350,000 compounds, 0.35% hits;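 further: plate controls were vehicle for no effect and reference inhibitor for full effect; nearly all actives have a fitted effect of over 55% in size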
Target sequence (P27695 whole entry, looked up): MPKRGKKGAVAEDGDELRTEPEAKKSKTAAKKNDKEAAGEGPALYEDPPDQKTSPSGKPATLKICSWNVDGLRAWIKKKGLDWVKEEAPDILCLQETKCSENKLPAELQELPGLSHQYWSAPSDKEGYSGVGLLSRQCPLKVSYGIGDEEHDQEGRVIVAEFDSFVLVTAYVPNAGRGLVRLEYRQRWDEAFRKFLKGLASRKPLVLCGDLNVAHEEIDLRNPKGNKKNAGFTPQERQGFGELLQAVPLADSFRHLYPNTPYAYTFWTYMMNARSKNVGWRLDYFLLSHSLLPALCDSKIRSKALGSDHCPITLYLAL
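Substrate: short duplex with […] THF abasic site, 5'-TAMRA and 3'-BHQ-2, 50 nM final. APE1 at 0.75 nM, preincubated 15 min RT with compound. Fluorescence increase from first to third read measured activity.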
* = called active by the depositor; i = inactive; ? = inconclusive; . = not tested or not shown; ! = not active in a repeat; [ ] = dose if it differs, or a comment. The call rests on the fitted dose curve; in most records, active means well fitted curve in the direction sought with a large enough effect; inconclusive means small, poorly fitted or top-dose-only effect, or another doubt; inactive means no such curve, though single readings can be large; an effect the other way counts as inactive or inconclusive. Unless noted, on the % scale 0 is the no-effect control and ±100 the full control effect; potency means the concentration at half of the fitted maximal effect.

SMILES	WRN helicase inh	RECQ1 helicase	BLM helicase inh	FEN1 inh	APEX1 inh
O=C(c1ccccc1)c1cc(Cl)ccc1N1C(=O)C=CC1=O	14.1µM*	-15.2%	-5.2%	-24.1%	-1.4%
OC[C@@H](O)C(O)[C@H](O)CO	.	.	.	.	-4.4%
C[n+]1c2cc(N)ccc2cc2ccc(N)cc21 (tested in a mixture with another compound)	.	.	.	.	25.1µM*
CCC1CCCCN1CCCNC(=O)c1[nH]c2ccccc2c1Sc1ccc(Cl)cc1 (centres undefined)	.	.	4.0%	5.6%	.
Cc1ccc(-c2nn(-c3cccc(F)c3)cc2CN(Cc2nccn2C)C(C)C)o1	0.4%	i	-3.5%	-15.5%	-1.8%
COc1ccc(-n2cc3c(-c4cccc(Br)c4)nnc(C)c3n2)cc1	?	?	3.4%	79.4µM*	3.4%
Cc1cc(C(=O)O)ccc1-c1ccc(/C=C2\SC(=O)N(CC(=O)Nc3ccc4c(c3)OCO4)C2=O)o1	.	.	11.2µM*	.	6.7µM*
O=C1CSC(=S)N1N=Cc1ccc(Cl)s1	20µM*	.	.	-23.0%	.
O=[N+]([O-])c1ccc(S(=O)(=O)c2ccccc2)nc1	?	.	-0.8%	-14.9%	38.1%
O=S(=O)(Nc1ccccc1)c1cccc2nsnc12	1.5%[11.6 µM]	.	-12.2%	9.7%	7.52µM*
CCCCN1C(=O)/C(=C/C=C2\Oc3ccccc3N2CC)SC1=S	50.1µM*	i	-4.2%	?	13.2%
O=C(O)CCCN1C(=O)/C(=C\c2ccc(-c3nc4ccccc4s3)o2)SC1=S	-35.4%[11.6 µM]	?	-6.3%	35.5µM*	?
O=C(Oc1cccc(/C=N/Nc2nc(Nc3ccccc3)nc(N3CCOCC3)n2)c1)c1ccco1	-5.9%	22.4µM*	-7.4%	-9.2%	7.2%
C[C@]12CC[C@@H]3c4ccc(O)cc4CC[C@H]3[C@@H]1CC[C@@H]2O	-2.9%	31.6µM*!	-7.1%	-2.0%	2.3%
NCCCC[C@H](NC(=O)[C@@H](Cc1ccccc1)NC(=O)[C@H](Cc1c[nH]c2ccccc12)NC(=O)[C@@H](CCCCN)NC(=O)[C@@H](Cc1c[nH]c2ccccc12)NC(=O)[C@@H](N)Cc1cnc[nH]1)C(N)=O	.	-4.0%	3.0%	.	0.4%
C/C(=N/NC(=O)c1ccco1)c1cccc(NC(=O)c2ccc(C)o2)c1	-5.1%	4.6%	1.6%	-6.7%	15.8%
COc1ccc(-c2onc(C)c2C)cc1S(=O)(=O)NCc1ccc(C)o1	.	.	0.7%	-1.9%	.
Cn1cccc1/C=N\NC(=O)C1COc2ccc(C(C)(C)C)cc2O1 (centres undefined)	-10.7%	.	-12.9%	-2.8%	-27.2%
Cc1ccc(OCC(=O)N(Cc2ccc(N(C)C)cc2)CC2CCCO2)cc1C (centres undefined)	.	.	-1.8%	7.1%	.
CC(C)(C)c1ccc(OCC(=O)N(Cc2ccco2)Cc2ccccc2F)cc1	.	.	-7.1%	0.0%	.
NS(=O)(=O)c1ccc(-c2ccc(/C=C3\NC(=S)NC3=O)o2)cc1	-31.4%	.	-6.0%	50.1µM*	-14.7%
CC(C)(C)OC(=O)CN1C(=O)S/C(=C\c2ccc(-c3cccc(C(=O)O)c3)o2)C1=O	.	.	0.3%	.	-28.2%
Cc1ccc(C)c(-n2c3nc(=O)[nH]c(=O)c-3cc3cc([N+](=O)[O-])ccc32)c1	79.4µM*	-0.4%	20µM*	?	3.9%
Cn1c(=O)n(C)c2cc3[nH]cnc3cc21	4.6%	.	-0.3%	3.6%	42.3%
COc1cc(/C=C2/C=Cc3ccccc32)ccc1N(C)C	.	.	.	-25.6%	.
SMILES	WRN helicase inh	RECQ1 helicase	BLM helicase inh	FEN1 inh	APEX1 inh
O=C(Nc1ccccc1)C1=C[C@@H](c2ccccc2)C[C@@H](OCc2ccc(CO)cc2)O1	-2.6%	-15.8%	-16.7%	-5.3%	-5.9%
O=c1cc(O)n(C2CCCCCC2)c(=O)[nH]1	-0.3%	.	-3.0%	4.9%	-3.2%
COc1ccc(CC(=O)n2[nH]c(=O)c3ccccc3c2=O)cc1OC	5.5%	i	-7.1%	0.8%	-3.3%
CCOc1ccccc1NC(=O)c1cc2cc(C)ccc2n1C	.	.	-7.8%	14.7%	.
COC(=O)c1ccc(NC(=O)C2CCN(S(=O)(=O)c3ccc4c(c3)CCCN4C(C)=O)CC2)cc1	.	.	-2.1%	12.4%	.
O=[N+]([O-])c1ccccc1OCCOc1ccccc1[N+](=O)[O-]	-24.9%	39.8µM*	0.4%	-9.0%	3.4%
CCOC(=O)CSc1n[nH]c(-c2ccco2)n1	2.9%	-3.4%	-1.5%	-7.6%	1.3%
O=C(/C=C/c1ccc(N2CCC(c3ccccc3)=N2)cc1)c1ccccc1	50.1µM*	-8.8%	-7.7%	-8.7%	5.0%
COC(=O)CCCC1=CC2=CC(=O)C(C)(OC(=O)c3cccs3)C(=O)C2=CN1Cc1ccccc1 (centres undefined)	-13.8%	-3.4%[11.5 µM]	-9.5%[12.4 µM]	10.8%	-2.1%[12.4 µM]
COc1ccc(/C=C2\CCC(C3CCCC3)C2=O)cc1 (centres undefined)	-7.5%	.	-2.1%	-1.7%	-3.6%
COc1cccc(Cn2cnc3c(cnn3C(C)(C)C)c2=O)c1	.	.	.	1.3%	-5.9%
CCOC(=O)c1c(NC(C)=O)sc2c(OCC(O)CNC(C)(C)C)c(Br)ccc12 (centres undefined)	47.4%	7.2%	-10.2%	22.4µM*	?
O=CC(=O)c1ccc(Br)cc1	.	.	.	-6.7%	.
CCN(CC)/[N+]([O-])=N/OCOC(=O)C(C)c1ccc2cc(OC(C)=O)ccc2c1 (centres undefined)	.	.	.	-6.0%	.
NNc1ccccc1C(F)(F)F	?	-14.4%	-5.3%	-9.4%	35.5µM*
Cc1c(Br)c(O)c(Br)c(O)c1/C=N/n1c(-c2ccccc2)n[nH]c1=S	44.7µM*	.	-1.6%	35.5µM*	44.5%
CCn1cc2nc(SCC(=O)Nc3cc(OC)cc(OC)c3)n(Cc3ccc(Cl)cc3)c(=O)c2n1	.	.	-7.8%	3.3%	.
CN(CCO)c1ccc(C=NNc2ccc([N+](=O)[O-])cc2S(=O)(=O)Nc2ccccc2C(=O)O)cc1	44.7µM*	.	.	79.4µM*	-23.6%
Cc1c(N2C(=O)/C(=C\c3ccc(N(C)C)cc3)N(C)C2=S)c(=O)n(-c2ccccc2)n1C	?	28.2µM*	-7.8%	?	-4.0%
COc1ccc(S(=O)(=O)N2CCOCC2)cc1NC(=O)c1cccc(-n2cccc2)c1	?	.	.	-16.3%	?
C[n+]1c(/C=C/c2ccnc3ccccc23)cc(/C=C/c2ccnc3ccccc23)c2ccccc21	.	.	.	10µM*	.
O=C(O)c1cc(-c2cc(C(=O)O)c3ccccc3n2)nc2ccccc12	.	.	-0.6%	.	-1.9%
